# Source: PubChem BioAssay
# Only some compounds are listed: those with a hit (about 4% of all), similar ones and a draw of the others.
# FBA Mtb inh: inhibitors of M. tuberculosis fructose-bisphosphate aldolase | AID 588726 | purified M. tuberculosis FBA, fluorescence read-out | actives 2.3% (n = 360,000) | inhibition, % at 1 µM; in the data active = inhibition above about 27%;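 also: 0% = vehicle and 100% = reference inhibitor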
# Mtb bLac sens: beta-lactam sensitization of Mtb H37Rv. M. tuberculosis H37Rv growth with meropenem, percent inhibition. inhibition, % at 25 µM. actives 0.27% (n = 330,000). AID 434955; call rule not given here;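 also: growth measured after seven days incubation then overnight dye step; 0% = bacteria only wells and 100% = bacteria with antibiotic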
# Mtb UGM inh: blocks M. tuberculosis UGM enzyme; purified UGM, fluorescence polarization probe displacement; P9WIQ1; actives 0.06% (n = 320,000); inhibition, % at 10 µM; in the data active = inhibition above about 10%, passing the limit was not always enough
# GDH-TPI inh: counter-screen for M. tuberculosis FBA inhibitors: GDH-TPI coupled enzymes; GDH-TPI coupled enzyme counterscreen, NADH absorbance; inhibition, % at 4.8 µM; actives 1.2% (n = 360,000); in the data active = inhibition above about 30%;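 also: 0% = DMSO wells and 100% = wells lacking the enzyme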
# Rv3671c inh: inhibits the M. tuberculosis serine protease Rv3671c. P9WHR9. inhibition, % at 5.96 µM. actives 0.048% (n = 320,000); in the data active = inhibition above about 38%;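 also: extracellular domain of Rv3671c used as enzyme; 0% = enzyme with DMSO and 100% = no enzyme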
# RecA splice inh: Mtb RecA intein splicing inhibition; P9WHJ3; AID 2221; actives 0.75% (n = 290,000); inhibition, % (test concentration not listed); cell-free RecA intein splicing, fluorescence; in the data active = inhibition above about 30%;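 also: 0% = vehicle wells and 100% = reference inhibitor control wells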
# * hit, by the source's call; i = inactive; · = no result shown; + = active, no number.
SMILES,FBA Mtb inh,Mtb bLac sens,Mtb UGM inh,GDH-TPI inh,Rv3671c inh,RecA splice inh
Cn1c(C(=O)NCCCN2CCCC2=O)cc2c(=O)n(C)c3ccccc3c21,10.6,-6.5,-2.1,-13.9,3.8,1.1
COc1ccc(-c2c(C)c3ccc(O)cc3oc2=O)cc1,+,8.5,0.2,22.6,2.2,-51.1
COc1ccc(/C=N/Nc2nc(C)c([N+](=O)[O-])c(N(C)c3ccccc3)n2)cc1OC,-3.4,4.7,1.9,45.5*,-0.8,-0.5
CSc1ccccc1C(=O)C1CCCN(Cc2cnn(-c3ccccc3)c2)C1 (stereo not given),-1.2,-4.7,2.0,1.3,8.5,1.6
CCOc1ccc(S(=O)(=O)N2CCC(C(=O)NCc3ccco3)CC2)cc1C,-0.4,-13.1,2.4,-8.9,-10.4,0.4
CC(=O)N1CCN(C(=O)CSc2nnc(C)n2-c2ccccc2)CC1,0.2,-2.9,2.5,6.9,1.8,-1.5
O=C(c1ccccc1)c1ccc(C(=O)N2CCN(c3ccccc3O)CC2)cc1,-1.4,·,·,-3.6,·,·
COCCn1c(N)c(C(=O)NCC2CCCO2)c2nc3ccccc3nc21 (stereo not given),+,-5.7,0.1,17.5,-190.7,i
COc1ccc(/C(C)=N/N=C2/NC(=O)CC(C(=O)O)S2)cc1F (stereo not given),-5.0,-6.8,3.2,51.9*,6.1,-0.2
COc1ccc(C2=Nn3c(nnc3-c3ccco3)SC2)cc1OC,-0.9,6.7,-1.7,37.4*,2.7,3.9
Cn1c(O)c(/C=N/c2ccccn2)c(=O)n(C)c1=O,0.9,1.7,2.7,33.5*,3.1,0.5
CCc1ccc(NC(=O)/C(C#N)=C\c2ccc(OC)c(C(=O)O)c2)cc1,-4.5,-4.1,2.3,19.8,-7.4,0.0
CC(C)c1cc(NCC2CCCO2)n2c(nc3ccccc32)c1C#N (stereo not given),+,-8.9,0.3,8.0,-2.5,-217.8
CCCN1C(=O)CC(c2ccc(OC)c(OC)c2)C1=O (stereo not given),-2.9,·,·,·,·,·
CC1CN(c2oc(-c3ccccc3Cl)nc2C#N)CC(C)O1 (stereo not given),5.5,-3.0,4.0,-1.7,4.6,-0.5
O=C(Nc1ccc2nc(-c3cccs3)[nH]c2c1)c1cccs1,8.6,-4.5,-0.2,53.6*,-4.2,0.0
CCOc1ccc(OCCOCCN2CCOCC2)cc1,1.6,-8.3,3.0,-0.4,16.4,-0.2
Cc1ccc(C)c(NC(=O)CN(C)C(=O)c2cc3ccccc3oc2=O)c1,6.0,-0.7,0.8,19.5,-1.9,·
Cc1ccc(S(=O)(=O)N2CCOCC2)cc1C(=O)NC1CCSc2ccccc21 (stereo not given),-2.1,-4.2,-2.0,-9.0,-1.5,-3.4
CSc1nc(-c2ccc(Cl)cc2)nn1C(=O)c1ccccc1,0.3,-2.7,1.5,4.9,1.0,4.3
COc1cc(C(=O)NCCNc2nc3c(C)cccc3cc2C#N)cc(OC)c1OC,1.2,·,·,-1.3,·,·
CC(=O)c1ccc(C(=O)N2CCc3c([nH]c4ccccc34)C2c2ccccn2)s1 (stereo not given),0.4,2.5,1.7,0.0,-1.0,3.1
C[C@H](NC(=O)OC(C)(C)C)C(=O)NCC1CCC(C(=O)N[C@@H](Cc2ccccc2)C(=O)O)CC1 (stereo not given in full),0.1,-1.7,0.2,2.6,0.5,1.4
O=C(Nc1ccc(-c2nc3ccccc3o2)cc1)c1ccc2c(c1)OCO2,1.2,18.2,3.1,36.1*,-14.3,-1.7
COCc1[nH]nc2c1C(c1ccnc3ccccc13)C(C#N)=C(N)O2 (stereo not given),-3.0,-6.4,-1.1,16.8,0.6,7.3
SMILES,FBA Mtb inh,Mtb bLac sens,Mtb UGM inh,GDH-TPI inh,Rv3671c inh,RecA splice inh
CCN(CC)c1ccc(/C=N/NC(=O)Nc2ccccc2)cc1,15.4,10.4,1.2,32.2*,1.3,-1.0
CCOC(=O)c1nn(-c2ccccc2)c(C(=O)OCC)c1N,+,6.3,-1.2,19.2,3.1,2.2
COc1ccc(OC)c2c1cc(C(=O)N[C@H](C(=O)N1CCC(C(=O)O)CC1)C(C)C)n2C,2.4,-5.5,2.0,4.0,·,8.2
COc1cccc(Oc2c(C)oc3c(CN4CCCC4)c(O)ccc3c2=O)c1,172.5*,-5.3,-0.4,23.2,-3.4,-4.2
CC1(C)Cc2c(C#N)c(N3CCN(C(=O)c4ccco4)CC3)nc(Cc3ccccc3)c2CO1,1.5,82.7,0.6,6.9,-3.3,23.4
Cc1cc(O)c(-c2cc(C(=O)Nc3sc4c(c3C(=O)NCc3ccco3)CCC4)[nH]n2)cc1C,2.2,-10.6,5.1,34.2*,-22.2,-1.7
CCOC(=O)c1c(N)n(CCCOC(=O)c2ccco2)c2nc3ccccc3nc12,+,4.9,-1.0,9.2,-12.8,-152.2
